Laboratory results as given in PubChem BioAssay (NCATS).
Values without a mark were called inactive. Inconclusive results are not listed. Active and inactive are the calls of the source. Unless noted, the call rests on the fitted dose curve; in most records, active means well fitted curve in either direction with a large enough effect (not every such curve was filed as active); inconclusive means small, poorly fitted or top-dose-only effect, or another doubt; inactive means flat fitted curve, though single readings scatter.

Legend:
[1] = biological target: Lysosomal acid glucosylceramidase (Homo sapiens) (UniProt P04062); assay: Glucocerebrosidase-p2 (AID 348; in the data active means potency below about 10 µM; further: potency means the concentration at half of the fitted maximal effect); settings: purified GBA, blue fluorogenic substrate, 40 min
Method in brief: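 Normal human glucocerebrosidase (0.2 nM) with blue fluorogenic substrate (80 uM final) in citrate/phosphate pH 5.9 with 10mM sodium taurocholate, 0.01% tween-20; 40 min RT, NaOH/glycine stop; fluorescence Ex 365/Em 440; AC50 from a titration from 0.6 nM upwards.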

[2] = AP1 Signaling Pathway (AID 357); settings: ME-180 AP-1-bla reporter, EGF-induced, beta-lactamase ratio, 5 h; at 7.69 µM (top of the series) unless noted;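 further: ME-180 reporter cells stimulated with EGF at its EC50 level; on the % scale 0 is the no-effect control and ±100 the full control effect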
Method in brief: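 First, ME-180 AP-1-bla cells were cultured overnight at 37 °C in low-serum Opti-MEM. Next, titrated compounds with EC50 EGF were incubated 5 hours. Finally, CCF4 was added for 2.5 hours and the 460/530 nm ratio recorded.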

[3] = biological target: Cytochrome P450 1A2 (Homo sapiens) (UniProt P05177); assay: p450-cyp1a2 (AID 410; calls by dose curve; further: potency means the concentration at half of the fitted maximal effect;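 on activity change, negative = inhibition: -100% = full effect of reference inhibitor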); settings: recombinant CYP1A2, luciferin-ME demethylation, luminescence; series mostly up to 11.4 µM
Method in brief: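 20nM CYP1A2, 100uM Luciferin-ME (=Km), 100mM KPO4; cpd 10 min RT; +NADPH regen, 60 min RT; stop/detect 20 min; luminescence. Normalized to furafylline 57 uM = full inhibition.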

[4] = NFAT Signaling Pathway (AID 444); settings: Jurkat NFAT-bla M1, carbachol, beta-lactamase ratio, 5 h; at 7.69 µM (top of the series) unless noted;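 further: carbachol stimulus at about its EC50 of 1 µM final; on the % scale 0 is the no-effect control and ±100 the full control effect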
Method in brief: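 Jurkat cells carrying an NFAT-driven β-lactamase reporter and co-transfected muscarinic M1 receptor were treated with compound plus carbachol (1 uM final, an EC50 level) for 5 h at 37 °C. CCF4 loading followed for 1 h at RT; 460/530 nm ratio gave %activity.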

[5] = Stat Signaling Pathway (AID 446); settings: ME-180 (cervical carcinoma) SIE beta-lactamase reporter, IL-6 stimulated, 5 h; at 7.69 µM (top of the series) unless noted;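 further: ME-180 cervical cancer cells given 40 pM IL-6 alongside compound; SIE-controlled beta-lactamase reporter measured as 460/530 nm FRET emission ratio; on the % scale 0 is the no-effect control and ±100 the full control effect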
Method in brief: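 Compound effects on IL-6-induced STAT reporter activity were measured in ME-180 cells. After overnight culture, cells were co-treated with 40 pM IL-6 for 5 hrs before beta-lactamase substrate loading at room temperature.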

[6] = biological target: Glucocorticoid receptor (Homo sapiens) (UniProt P04150); assay: GR-GFP Redistribution (AID 450;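 active means compounds whose dose series gives a full or clear partial fitted curve of increased nuclear translocation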; further: potency means the concentration at half of the fitted maximal effect); settings: U2OS GR-GFP nuclear translocation, laser cytometry, 2 h
[7] = biological target: Glucocorticoid receptor (Homo sapiens) (UniProt P04150); assay: GR-EFC Redistribution (AID 451; calls by dose curve; further: potency means the concentration at half of the fitted maximal effect); settings: CHO-K1 GR-EFC translocation, beta-gal luminescence, 2 h
Method in brief: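 CHO-K1 cells stably expressing nuclear-localized β-gal enzyme acceptor and GR fused C-terminally to the enzyme donor fragment; ligand-driven nuclear translocation restores β-gal by complementation. Compounds titrated up to 46 uM final, 2 h at 37 °C; luminescence read.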

[8] = biological target: Mitogen-activated protein kinase 10 (Mus musculus) (UniProt Q61831); assay: JNK3 AlphaScreen Assay (AID 530); settings: JNK3 lysate, c-Jun phosphorylation; series mostly up to 11.4 µM;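 further: kinase came from lysate of stimulated human HepG2 cells; signal reports phosphorylation of biotinylated GST-cJun 1-79 at Ser73 with 10 µM ATP; on the % scale 0 is the no-effect control and ±100 the full control effect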
Method in brief: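 Biotinylated GST-cJun(1-79) served as substrate for JNK3 in HepG2 lysates stimulated with IL-1beta and TNF-alpha. ATP was 10 uM final, pH 7.6. Ser73 phosphorylation was quantified by AlphaScreen (680 nm excitation).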

[9] = biological target: 3',5'-cyclic-AMP phosphodiesterase 4B (Homo sapiens) (UniProt Q07343); assay: qHTS Assay for Inhibitors of PDE-IV (AID 607; active means well fitted activation curve with a large enough effect in the main read-out, with a control signal flat, not every such curve was filed as active; further: % of control where 0% means no effect); settings: HEK293 ACTOne CNG channel cells, membrane potential fluorescence; series mostly up to 22.9 µM
Method in brief: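 ACTOne HEK293 cells carry a modified cAMP-gated CNG channel and express endogenous PDE4; plated 1000 cells/well, compounds up to 22.9 uM final. Membrane-potential dye fluorescence (ex 535/em 590) was read; parental cells received 10 uM forskolin + 100 uM RO 20-1724.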

[10] = biological target: Cytochrome P450 3A4 (Homo sapiens) (UniProt P08684); assay: qHTS Assay for Activators of Cytochrome P450 3A4 (AID 885; active means well fitted curve in the direction sought with a large enough effect; an effect the other way counts as inactive or inconclusive; further: nearly all actives have a fitted effect of over 65% in size); settings: recombinant CYP3A4, Luciferin-PPXE luminescence, 60 min; series mostly up to 11.4 µM
Method in brief: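 CYP3A4 activity: Luciferin-PPXE O-dealkylation, 25uM substrate, 200mM KPO4, RT throughout. Read-out is luciferase luminescence; higher values reflect activation.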

[11] = biological target: Cytochrome P450 3A4 (Homo sapiens) (UniProt P08684); assay: qHTS Assay for Inhibitors and Substrates of Cytochrome P450 3A4 (AID 884; active means well fitted curve in the direction sought with a large enough effect; an effect the other way counts as inactive or inconclusive; further: potency means the concentration at half of the fitted maximal effect; nearly all actives have a fitted effect of over 50% in size); settings: recombinant CYP3A4, Luciferin-PPXE luminescence; series mostly up to 57.1 µM
Method in brief: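 Luminescent readout of luciferin produced by CYP3A4 (20 nM) dealkylation of Luciferin-PPXE, 25 uM (its KM). NADPH-driven reaction ran 60 min at RT after 10 min compound preincubation; data scaled to 57 uM ketoconazole as 100% inhibition.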

Chain of Cytochrome P450 3A4 (Homo sapiens) (P08684 whole entry, looked up): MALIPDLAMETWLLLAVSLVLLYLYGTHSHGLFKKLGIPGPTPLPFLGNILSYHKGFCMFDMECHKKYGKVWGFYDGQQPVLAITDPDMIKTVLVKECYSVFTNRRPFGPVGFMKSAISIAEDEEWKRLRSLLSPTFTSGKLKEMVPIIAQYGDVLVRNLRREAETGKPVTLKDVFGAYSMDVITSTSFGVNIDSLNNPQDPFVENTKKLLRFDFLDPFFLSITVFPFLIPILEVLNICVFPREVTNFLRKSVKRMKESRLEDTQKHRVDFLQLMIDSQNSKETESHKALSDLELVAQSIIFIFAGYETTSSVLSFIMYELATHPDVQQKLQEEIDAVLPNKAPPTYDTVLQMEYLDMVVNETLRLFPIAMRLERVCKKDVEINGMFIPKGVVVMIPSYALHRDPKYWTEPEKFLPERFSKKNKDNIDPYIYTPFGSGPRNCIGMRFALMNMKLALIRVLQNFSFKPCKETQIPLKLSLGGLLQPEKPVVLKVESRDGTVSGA
Chain of 3',5'-cyclic-AMP phosphodiesterase 4B (Homo sapiens) (Q07343 whole entry, looked up): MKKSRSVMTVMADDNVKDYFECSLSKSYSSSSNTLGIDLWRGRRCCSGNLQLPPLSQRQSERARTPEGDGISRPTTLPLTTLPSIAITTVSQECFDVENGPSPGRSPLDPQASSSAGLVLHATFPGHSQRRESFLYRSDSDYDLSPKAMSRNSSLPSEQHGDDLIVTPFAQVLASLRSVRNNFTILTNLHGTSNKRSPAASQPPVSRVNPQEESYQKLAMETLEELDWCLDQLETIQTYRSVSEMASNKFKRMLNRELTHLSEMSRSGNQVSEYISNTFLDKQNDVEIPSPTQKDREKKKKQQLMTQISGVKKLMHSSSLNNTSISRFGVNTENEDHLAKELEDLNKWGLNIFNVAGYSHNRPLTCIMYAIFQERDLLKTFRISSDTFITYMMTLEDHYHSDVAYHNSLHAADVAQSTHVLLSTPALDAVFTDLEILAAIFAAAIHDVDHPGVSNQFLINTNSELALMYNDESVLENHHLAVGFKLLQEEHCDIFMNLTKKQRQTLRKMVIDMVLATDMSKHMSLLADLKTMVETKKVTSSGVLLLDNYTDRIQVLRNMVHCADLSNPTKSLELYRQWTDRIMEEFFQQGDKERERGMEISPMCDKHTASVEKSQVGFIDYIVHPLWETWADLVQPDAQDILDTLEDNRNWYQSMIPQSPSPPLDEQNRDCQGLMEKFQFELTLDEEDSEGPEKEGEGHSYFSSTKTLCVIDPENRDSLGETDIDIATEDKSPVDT
Chain of Lysosomal acid glucosylceramidase (Homo sapiens) (P04062 whole entry, looked up): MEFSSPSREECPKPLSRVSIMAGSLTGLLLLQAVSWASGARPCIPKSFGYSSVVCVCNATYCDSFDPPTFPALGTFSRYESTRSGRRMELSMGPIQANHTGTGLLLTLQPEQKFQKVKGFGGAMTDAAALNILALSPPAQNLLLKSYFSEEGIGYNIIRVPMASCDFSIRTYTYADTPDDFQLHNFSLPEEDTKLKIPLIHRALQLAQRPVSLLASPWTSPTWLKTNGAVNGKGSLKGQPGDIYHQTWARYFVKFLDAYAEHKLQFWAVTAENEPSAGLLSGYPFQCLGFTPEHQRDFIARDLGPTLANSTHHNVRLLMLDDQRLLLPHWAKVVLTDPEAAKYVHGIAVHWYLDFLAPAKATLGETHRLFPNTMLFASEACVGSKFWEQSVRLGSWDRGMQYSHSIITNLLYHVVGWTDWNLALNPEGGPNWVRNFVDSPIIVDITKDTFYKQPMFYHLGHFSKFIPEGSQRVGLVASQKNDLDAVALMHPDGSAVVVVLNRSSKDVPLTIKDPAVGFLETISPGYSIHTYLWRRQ
Chain of Cytochrome P450 1A2 (Homo sapiens) (P05177 whole entry, looked up): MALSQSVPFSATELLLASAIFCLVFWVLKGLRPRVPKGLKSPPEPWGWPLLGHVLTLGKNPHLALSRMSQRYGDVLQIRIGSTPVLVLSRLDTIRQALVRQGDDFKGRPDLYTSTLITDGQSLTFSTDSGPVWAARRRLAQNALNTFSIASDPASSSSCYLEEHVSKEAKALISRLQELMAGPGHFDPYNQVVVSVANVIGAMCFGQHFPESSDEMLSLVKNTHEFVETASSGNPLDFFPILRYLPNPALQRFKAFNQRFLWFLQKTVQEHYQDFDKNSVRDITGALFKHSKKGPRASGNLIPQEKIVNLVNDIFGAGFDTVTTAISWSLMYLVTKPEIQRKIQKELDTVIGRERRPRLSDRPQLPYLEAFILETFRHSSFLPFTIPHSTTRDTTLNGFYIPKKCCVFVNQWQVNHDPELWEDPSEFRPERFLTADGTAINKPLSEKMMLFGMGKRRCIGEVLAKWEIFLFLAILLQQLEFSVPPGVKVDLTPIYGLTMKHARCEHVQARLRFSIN
Chain of Glucocorticoid receptor (Homo sapiens) (P04150 whole entry, looked up, the tested form may be a part): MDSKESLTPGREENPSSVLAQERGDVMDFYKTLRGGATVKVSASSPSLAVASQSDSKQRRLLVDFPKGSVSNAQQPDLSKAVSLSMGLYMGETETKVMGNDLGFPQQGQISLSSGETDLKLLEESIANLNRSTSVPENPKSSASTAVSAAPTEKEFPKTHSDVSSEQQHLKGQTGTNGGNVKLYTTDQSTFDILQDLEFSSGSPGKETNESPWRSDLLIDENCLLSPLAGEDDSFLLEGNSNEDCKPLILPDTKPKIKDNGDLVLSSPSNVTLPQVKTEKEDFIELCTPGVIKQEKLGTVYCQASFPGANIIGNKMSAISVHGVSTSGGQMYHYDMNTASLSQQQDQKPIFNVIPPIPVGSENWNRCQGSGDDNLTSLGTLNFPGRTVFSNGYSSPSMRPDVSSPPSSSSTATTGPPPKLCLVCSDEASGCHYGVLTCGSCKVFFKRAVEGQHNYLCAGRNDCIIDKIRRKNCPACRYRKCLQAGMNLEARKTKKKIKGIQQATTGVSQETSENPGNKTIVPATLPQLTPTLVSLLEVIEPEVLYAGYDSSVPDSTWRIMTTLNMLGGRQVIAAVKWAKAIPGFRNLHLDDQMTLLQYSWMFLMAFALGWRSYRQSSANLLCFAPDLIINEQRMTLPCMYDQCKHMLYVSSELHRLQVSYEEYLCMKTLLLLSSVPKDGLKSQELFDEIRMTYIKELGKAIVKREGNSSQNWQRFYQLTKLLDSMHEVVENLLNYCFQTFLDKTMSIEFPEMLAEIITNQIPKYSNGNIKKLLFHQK

Row | Compound | Potency [1] [µM] | activity change, negative = inhibition [2] [%] | Potency [3] | activity change, negative = inhibition [4] [%] | activity, negative = inhibition [5] [%] | Potency [6] [µM] | Potency [7] [µM] | Potency [8] | Potency [9] | Potency [10] | Potency [11]
1 | Nc1nc(Cc2ccccc2)nc(Cc2ccccc2)c1-c1ccccc1 | > 11.4 | -20.1 | 1 µM (active) | 11.3 | -7.29 | > 46 | > 9.22 | inactive | inactive | inactive | –
2 | c1ccc(C[C@@H](Nc2cccnc2)c2ccccc2)cc1 | > 11.4 | 5.71 | 0.2 µM (active) | -11.2 | -4.39 | > 46 | > 9.22 | inactive | inactive | inactive | 3.16 µM (active)
3 | CC1=NN(C(=O)c2ccncc2)C(=O)[C@@H]1N=Nc1ccc2ccccc2c1 | > 11.4 | -15.6 | 0.158 µM (active) | 11.9 | -4.73 | > 46 | > 9.22 | inactive | inactive | inactive | –
4 | Cn1c(=S)c2[nH]c(SCc3cccnc3)nc2n(C)c1=O | > 11.4 | -21.1 | 3.98 µM (active) | 0.274 | 1.06 | > 46 | > 9.22 | inactive | inactive | inactive | 3.16 µM (active)
5 | N=C(N)S[C@H]1c2ccccc2-c2cc([N+](=O)[O-])ccc21 | > 11.4 | -7.27 | 0.158 µM (active) | -0.855 | -2.76 | > 46 | > 9.22 | inactive | inactive | inactive | 5.01 µM (active)
6 | CC(C)C[C@@H](N)C(=O)Nc1ccc2ccccc2c1 | > 11.4 | 9.25 | 1.58 µM (active) | 8.34 | -2.09 | > 46 | > 9.22 | inactive | inactive | inactive | –
7 | Cc1ccc(Nc2nnc(-c3ccc4c(c3)OCO4)o2)c(C)c1 | > 11.4 | -5.47 | 2.51 µM (active) | 1.57 | -2.78 | > 46 | > 9.22 | inactive | inactive | inactive | 3.16 µM (active)
8 | c1cc(CNCCN2CCNCC2)ccn1 | > 11.4 | -6.63 | inactive | 3.58 | -1.72 | > 46 | > 9.22 | inactive | inactive | inactive | –
9 | O=C(O)/C=C\C(=O)Nc1ccc2c(c1)-c1ccccc1C2 | > 11.4 | -11.5 | 1 µM (active) | 6.68 | -8.21 | > 46 | > 9.22 | inactive | inactive | inactive | –
10 | Cc1ccc(-c2nnc(-c3ccc4ccccc4c3)o2)cc1 | > 11.4 | 13.5 | 0.631 µM (active) | -21 | 14.3 | > 46 | > 9.22 | inactive | inactive | inactive | –
11 | ON(CCc1ccccn1)Cc1ccccc1 | > 11.4 | -1.79 | 2.51 µM (active) | 10.2 | -0.0119 | > 46 | > 9.22 | inactive | inactive | inactive | –
12 | CN1CCN(Cc2nc3cccc4c3c([n+]2[O-])-c2ccccc2-4)CC1 | > 11.4 | -4.75 | 1.26 µM (active) | 9.77 | 6.12 | > 46 | > 9.22 | inactive | inactive | inactive | –
13 | Cc1nc2cnc(Oc3cccc(Cl)c3)nc2n(C[C@H]2CCCO2)c1=O | > 11.4 | -15.8 | 7.94 µM (active) | -3.55 | -6.17 | > 9.22 | > 46 | inactive | inactive | inactive | –
14 | N#CCCSC(=S)[C@H]1CCCC1=N | > 11.4 | 13.5 | 3.16 µM (active) | -9.46 | -9.66 | > 46 | > 9.22 | inactive | inactive | inactive | –
